Measured values as given in PubChem BioAssay (NCATS).
Several values for one entry are separate records, joined by “and”; a condition that tells them apart may be missing. Identical values can stand only once. Results filed as inconclusive are left out. Activity calls are given as the source filed them. Unless noted, calls come from the whole dose curve; as a rule, active = well fitted curve in the direction sought with a large enough effect; inconclusive = small, poorly fitted or top-dose-only effect, or another doubt; inactive = no such curve, though single readings can be large; an effect the other way counts as inactive or inconclusive.

Legend:
[1] = Primary qHTS for small molecule stabilizers of the endoplasmic reticulum resident proteome: Secreted ER Calcium Modulated Protein (SERCaMP) assay (AID 1508630); note: % is set by controls: 0 for no effect and ±100 for the full control effect
Outline: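 GLuc-SERCaMP-expressing SH-SY5Y cells, pretreated 16 h with compound, are challenged with thapsigargin to empty ER calcium stores; after 4 h, coelenterazine is added directly to the medium and luminescence is imaged.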

[2] = molecular target: Cytochrome P450 2D6 (Homo sapiens) (UniProt P10635); assay: Cytochrome P450 family 2 subfamily D member 6 (CYP2D6) small molecule antagonists: luciferase biochemical (cell-free) qHTS assay (AID 1645840; active = well fitted curve in the direction sought with a large enough effect in the repeat runs; an effect the other way counts as inactive or inconclusive; note: nearly all actives have a fitted effect of over 55% in size; note: potency is the fitted concentration of half-maximal effect; for activity change, negative = inhibition: % is set by controls: 0 for no effect and ±100 for the full control effect)
Outline: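 P450-Glo luminescent screen: recombinant CYP2D6 enzyme–proluciferin substrate mix preincubated with compound 10 min at room temperature, then NADPH regeneration added for 1 h at room temperature. Detection reagent added for 20 min; luciferin light read as relative luminescence units.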

[3] = molecular target: Cytochrome P450 2C9 (Homo sapiens) (UniProt P11712); assay: Cytochrome P450 family 2 subfamily C member 9 (CYP2C9) small molecule antagonists: luciferase biochemical (cell-free) qHTS assay (AID 1645842; active = well fitted curve in the direction sought with a large enough effect in the repeat runs; an effect the other way counts as inactive or inconclusive; note: nearly all actives have a fitted effect of over 55% in size; note: potency is the fitted concentration of half-maximal effect; for activity change, negative = inhibition: % is set by controls: 0 for no effect and ±100 for the full control effect)
Outline: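 Luminescence, after 20 min with luciferin detection reagent, reflected CYP2C9 turnover during a 1 h NADPH-driven reaction at 37C. Enzyme-substrate mix contained 0.4% bovine serum albumin and was preincubated with compound 10 min at room temperature.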

[4] = Primary qHTS for inhibitors of nuclear receptor binding SET domain protein 2 (NSD2) in an isogenic RCH-ACV NSD2 p.E1099K mutant (9B) (AID 1645876); note: nearly all actives have a fitted effect of over 70% in size; note: potency is the fitted concentration of half-maximal effect
[5] = Primary qHTS for inhibitors of nuclear receptor binding SET domain protein 2 (NSD2) in an RCH-ACV wild type WT cells (2C) (AID 1645877); note: nearly all actives have a fitted effect of over 70% in size; note: potency is the fitted concentration of half-maximal effect
[6] = molecular target: Catechol O-methyltransferase (Homo sapiens) (UniProt P21964); assay: Confirmatory Screen for Target Class Profiling of Small Molecule Inhibitors of Methyltransferases (AID 1745852; calls by dose curve; note: potency is the fitted concentration of half-maximal effect; for activity change, negative = inhibition: % is set by controls: 0 for no effect and ±100 for the full control effect); conditions: MTase-Glo luminescence, SAH detection, recombinant enzyme; measured here: COMT max response; stronger effect = lower value
[7] = molecular target: Guanidinoacetate N-methyltransferase (Homo sapiens) (UniProt Q14353); assay: as above; conditions: MTase-Glo luminescence, SAH detection, recombinant enzyme; activity change, negative = inhibition: at 57.3 µM (top of the series) unless noted

Cytochrome P450 2C9 (Homo sapiens), sequence (P11712 whole entry, looked up): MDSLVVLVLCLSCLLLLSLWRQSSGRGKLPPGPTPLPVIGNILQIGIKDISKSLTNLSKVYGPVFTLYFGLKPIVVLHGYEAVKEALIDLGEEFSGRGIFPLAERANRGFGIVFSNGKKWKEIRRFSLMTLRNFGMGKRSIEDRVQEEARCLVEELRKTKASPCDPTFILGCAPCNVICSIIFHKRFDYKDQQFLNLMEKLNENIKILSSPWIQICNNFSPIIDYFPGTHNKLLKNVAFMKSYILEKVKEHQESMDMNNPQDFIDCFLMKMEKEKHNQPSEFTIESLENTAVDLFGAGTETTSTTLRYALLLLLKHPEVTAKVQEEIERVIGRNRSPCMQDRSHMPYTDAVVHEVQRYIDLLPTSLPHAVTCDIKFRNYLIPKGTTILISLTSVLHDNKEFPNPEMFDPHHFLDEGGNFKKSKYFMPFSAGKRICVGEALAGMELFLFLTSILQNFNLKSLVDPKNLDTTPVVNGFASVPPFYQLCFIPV
Cytochrome P450 2D6 (Homo sapiens), sequence (P10635 whole entry, looked up): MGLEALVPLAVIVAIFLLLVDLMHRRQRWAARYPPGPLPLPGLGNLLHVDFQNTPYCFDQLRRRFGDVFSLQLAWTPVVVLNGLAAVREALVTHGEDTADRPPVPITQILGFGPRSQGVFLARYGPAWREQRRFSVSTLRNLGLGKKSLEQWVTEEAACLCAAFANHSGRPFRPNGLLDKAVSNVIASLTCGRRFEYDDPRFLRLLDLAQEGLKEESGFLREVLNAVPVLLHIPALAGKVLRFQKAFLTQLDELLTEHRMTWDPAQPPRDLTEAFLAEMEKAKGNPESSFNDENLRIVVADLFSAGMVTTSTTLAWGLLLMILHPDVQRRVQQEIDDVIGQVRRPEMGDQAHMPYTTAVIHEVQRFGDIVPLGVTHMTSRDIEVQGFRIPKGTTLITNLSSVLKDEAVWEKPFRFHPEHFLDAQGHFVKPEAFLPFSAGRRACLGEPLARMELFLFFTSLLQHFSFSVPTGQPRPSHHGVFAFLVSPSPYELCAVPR
Catechol O-methyltransferase (Homo sapiens), sequence (P21964 whole entry, looked up): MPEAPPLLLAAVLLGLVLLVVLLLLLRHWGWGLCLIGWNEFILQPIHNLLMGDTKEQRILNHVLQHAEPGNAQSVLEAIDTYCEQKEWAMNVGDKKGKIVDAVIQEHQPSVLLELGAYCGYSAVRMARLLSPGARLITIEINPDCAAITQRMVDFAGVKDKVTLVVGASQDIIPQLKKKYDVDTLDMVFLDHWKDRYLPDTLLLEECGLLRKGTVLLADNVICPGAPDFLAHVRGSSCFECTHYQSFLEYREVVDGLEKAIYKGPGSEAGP

| SMILES | Potency [1] | Potency [2] | Potency [3] | Potency [4] | Potency [5] | activity [6] | activity change, negative = inhibition [7] | Potency [7] |
| --- | --- | --- | --- | --- | --- | --- | --- | --- |
| CCNC(=O)Nc1ccc2ncc(Nc3ccc(C)cc3)nc2n1 | inactive | inactive | inactive | inactive | inactive |  |  |  |
| CC1(C)CC(=O)c2c(C(F)(F)F)nn(-c3ccc(C(N)=O)c(NC4CCC(OC(=O)CN)CC4)c3)c2C1 (stereo unspecified) | inactive | 15.1 µM (active) | 2.68 µM (active) | 103 nM (active) and 74.2 nM (active) |  | -2.7% | 0% |  |
| CNC(=O)c1c(F)cccc1Nc1nc(Nc2cc3c(cc2OC)CCN3C(=O)CN(C)C)nc2[nH]ccc12 | inactive | inactive | 0.425 µM (active) | 5.15 µM (active) and 7.42 µM (active) | 3.25 µM (active) and 5.9 µM (active) |  |  |  |
| C=CC(=O)Nc1cccc(Oc2nc(Nc3ccc(N4CCN(C)CC4)cc3)ncc2Cl)c1 | inactive | 19 µM (active) | 2.39 µM (active) | 728 nM (active) and 2.09 µM (active) | 649 nM (active) and 1.32 µM (active) | -18% |  | 27.1 µM (active) |
| CNC(=O)c1nn(C)c2c1C(C)(C)Cc1cnc(Nc3ccc(N4CCN(C)CC4)cc3)nc1-2 | inactive | inactive |  | 515 nM (active) and 662 nM (active) | 409 nM (active) and 417 nM (active) |  |  |  |
| COc1cc(C)c(Sc2cnc(NC(=O)c3ccc(CNC(C)C(C)C)cc3)s2)cc1C(=O)N1CCN(C(C)=O)CC1 (stereo unspecified) | inactive | 21.3 µM (active) |  | 8.33 µM (active) and 7.28 µM (active) | 8.33 µM (active) and 5.78 µM (active) |  |  |  |
